Compounds without any hit were thinned out: in the full panel of roughly 83,000, 20% have a hit.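 The test compound was applied at a single concentration to cells in 96-well plates for 48 hours, and percent growth was recorded.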 Values without a mark were called inactive. The source made the active and inactive calls. The calls were made as follows: active = growth percent below 10; inactive = the rest.

Among the test systems are NCI-H23 lung; NCI-H226 lung; NCI-H322M lung; HOP-62 NSCLC; NCI-H460 lung; HOP-92 NSCLC; NCI-H522 lung; A549/ATCC NSCLC; 786-0 renal; COLO 205 colon; DU-145 prostate; K-562 leukemia; MALME-3M melanoma; MDA-MB-231 breast; RXF 393 renal; SF-268 CNS; SF-295 CNS; SF-539 CNS; UACC-257 melanoma; M14 melanoma.
Holding throughout (assay): NCI-60 one-dose screen, 48 h (100 = growth as untreated, 0 = no growth, -100 = all killed)
Settings in all cases: 10 µM unless noted

As for `CCC1(CCSC#N)C(=O)NC(=O)NC1=O`, the growth with NCI-H23 lung was 91.5%; with NCI-H226 lung, 104%; in the assay with NCI-H322M lung it was 97.9%; in the assay on HOP-62 NSCLC, 94.9%; in the assay on NCI-H460 lung it was 107%; in the assay on HOP-92 NSCLC, 85.8%. Moreover, the growth in the assay with NCI-H522 lung is 109%; in the assay with A549/ATCC NSCLC, 106%; with 786-0 renal, 93.5%; in the assay with COLO 205 colon, 108%; in the assay with DU-145 prostate, 106%; with K-562 leukemia, 86.5%. The growth in the assay with MALME-3M melanoma was 86.2%; in the assay with MDA-MB-231 breast, 106%; in the assay on RXF 393 renal, 117%; in the assay with SF-268 CNS it was 97.2%; in the assay with SF-295 CNS, 100%; with SF-539 CNS it was 94.9%. Moreover, the growth with UACC-257 melanoma is 98.9%; in the assay on M14 melanoma, 94.6%.
Turning to `C[C@]12CCc3sc(Nc4ccc(O)cc4)nc3C1=CC[C@@H]1[C@@H]2CC[C@]2(C)C(=O)CC[C@@H]12`, the growth in the assay with NCI-H23 lung was 70.2%; in the assay on NCI-H226 lung, 103%; in the assay with NCI-H322M lung, 93.4%; in the assay with HOP-62 NSCLC, 92.7%; with NCI-H460 lung, 65.6%; with HOP-92 NSCLC, 126%. In addition, the growth is -55.2% (active) in the assay with NCI-H522 lung; 79.3% in the assay with A549/ATCC NSCLC; -3.03% (active) in the assay on 786-0 renal; 38.5% in the assay on COLO 205 colon; 10.4% with DU-145 prostate; 10.8% in the assay with K-562 leukemia. For the same compound, the growth in the assay on MALME-3M melanoma is 29.7%; with MDA-MB-231 breast it was 35.3%; in the assay with RXF 393 renal, -16.2% (active); in the assay on SF-268 CNS, 58.3%; in the assay with SF-295 CNS, 52.5%; with SF-539 CNS it was -3.84% (active). Besides, the growth was 73.4% in the assay on UACC-257 melanoma and 58.1% with M14 melanoma.
On to `C=CC[PH+](c1ccccc1)c1ccccc1.C=CC[PH+](c1ccccc1)c1ccccc1.[Pt+2].[S-]c1ncccn1.[S-]c1ncccn1`, for which the growth with NCI-H23 lung was 36.6%; in the assay on NCI-H226 lung, 3.04% (active); in the assay with NCI-H322M lung, 85.1%; in the assay with HOP-62 NSCLC, 90.3%; in the assay on NCI-H460 lung, 91.6%; in the assay on HOP-92 NSCLC it was -7.37% (active). Also, the growth in the assay on NCI-H522 lung is -46.1% (active); in the assay on A549/ATCC NSCLC, 71.4%; with 786-0 renal, 19.6%; in the assay with COLO 205 colon, -11.5% (active); in the assay on DU-145 prostate, 35.5%; in the assay on K-562 leukemia, 5% (active). For the same compound, the growth with MALME-3M melanoma was -10.8% (active); in the assay with MDA-MB-231 breast it was 7.07% (active); with RXF 393 renal, -77.6% (active); in the assay with SF-268 CNS it was 87.4%; with SF-295 CNS, 84.2%; in the assay with SF-539 CNS it was 60.2%. For the same compound, the growth in the assay with UACC-257 melanoma is 66.7%; with M14 melanoma it was 1.19% (active).
For the compound `O=C(Cc1ccccc1)c1ccccc1`, the growth in the assay on NCI-H23 lung was 94.5%; with NCI-H226 lung it was 102%; in the assay on NCI-H322M lung, 103%; with HOP-62 NSCLC, 98.5%; in the assay with NCI-H460 lung, 98.9%; with HOP-92 NSCLC it was 88.1%. Further, the growth in the assay with NCI-H522 lung is 103%; with A549/ATCC NSCLC, 107%; in the assay with 786-0 renal it was 102%; in the assay with COLO 205 colon, 102%; with DU-145 prostate it was 105%; with K-562 leukemia it was 104%. For the same compound, the growth with MALME-3M melanoma was 98.7%; in the assay on MDA-MB-231 breast, 110%; in the assay on RXF 393 renal, 103%; with SF-268 CNS it was 103%; in the assay on SF-295 CNS, 112%; in the assay on SF-539 CNS, 98.8%. For the same compound, the growth in the assay on UACC-257 melanoma was 98%; in the assay with M14 melanoma, 107%.
Turning to `C[C@]12CC[C@@H](OC(=O)N(CCCl)N=O)C[C@@H]1CC[C@@H]1[C@@H]2CC[C@]2(C)C(=O)CC[C@@H]12`, the growth in the assay with NCI-H23 lung is 74.7%; in the assay with NCI-H226 lung, 88%; in the assay on NCI-H322M lung, 57.5%; in the assay on HOP-62 NSCLC, 38.6%; in the assay with NCI-H460 lung, -67.5% (active); in the assay with HOP-92 NSCLC, -10.2% (active). Moreover, the growth with NCI-H522 lung is 51.1%; in the assay with A549/ATCC NSCLC it was 10.3%; in the assay on 786-0 renal it was 28.4%; in the assay on COLO 205 colon, -72.1% (active); in the assay with DU-145 prostate, -0.658% (active); in the assay on K-562 leukemia, 23.2%. Moreover, the growth in the assay with MALME-3M melanoma was 108%; in the assay with MDA-MB-231 breast, 81.9%; in the assay with RXF 393 renal, 78%; with SF-268 CNS it was 30.6%; in the assay with SF-295 CNS, -15.7% (active); in the assay with SF-539 CNS, 1.49% (active). In addition, the growth is 76.2% in the assay on UACC-257 melanoma and 72.5% in the assay on M14 melanoma.
As for `COC(=O)[C@@H](C)C[C@H](Cc1ccccc1)NC(=O)c1cccc([C@@H](C[C@H](C(C)C)N(C)C(=O)[C@@H](NC(=O)[C@H]2CCCCN2C)C2CC2)OC(C)=O)n1`, the growth was 21% in the assay with NCI-H23 lung; 22.8% in the assay with NCI-H226 lung; 39.4% in the assay on NCI-H322M lung; 3.33% (active) with HOP-62 NSCLC; 7.3% (active) in the assay on NCI-H460 lung; 5.28% (active) in the assay with HOP-92 NSCLC. Further, the growth in the assay on NCI-H522 lung is -11.3% (active); in the assay with A549/ATCC NSCLC it was 7.97% (active); in the assay on 786-0 renal, 20.8%; with COLO 205 colon, -69% (active); in the assay on DU-145 prostate it was 3.09% (active); in the assay with K-562 leukemia, 6.15% (active). Further, the growth with MALME-3M melanoma was 67.1%; in the assay with MDA-MB-231 breast, -20.4% (active); with RXF 393 renal, 23.4%; with SF-268 CNS, 18.6%; in the assay with SF-295 CNS, 3.47% (active); with SF-539 CNS it was -15% (active). Besides, the values for the growth in the assay with UACC-257 melanoma and with M14 melanoma were 36.4% and 1.47% (active), respectively.
`S=P(SP(=S)(c1ccccc1)c1ccccc1)(c1ccccc1)c1ccccc1`: the growth in the assay on NCI-H23 lung was 99%; in the assay on NCI-H226 lung, 96.6%; with NCI-H322M lung, 107%; in the assay on HOP-62 NSCLC, 111%; in the assay on NCI-H460 lung it was 107%; in the assay with HOP-92 NSCLC it was 86.7%. Besides, the growth with NCI-H522 lung was 88.5%; in the assay with A549/ATCC NSCLC, 106%; with 786-0 renal it was 110%; in the assay with COLO 205 colon, 118%; in the assay on DU-145 prostate it was 106%; with K-562 leukemia, 97%. Further, the growth with MALME-3M melanoma was 96.5%; in the assay on MDA-MB-231 breast, 94.1%; in the assay with RXF 393 renal, 97.1%; in the assay on SF-268 CNS, 95.8%; with SF-295 CNS, 92.5%; in the assay with SF-539 CNS, 103%. Besides, the results for the growth in the assay on UACC-257 melanoma and in the assay on M14 melanoma were 104% and 101%, respectively.

The values are drawn from PubChem BioAssay (NCI).
